Source: publication PMC4336329 (PLoS ONE, 2015)
In all, about 310,000 compounds went through this assay and about 14,000 (4.5%) showed an effect of 50% or more. Effects have a minus sign here. What follows is part of a selection rich in strong results, with near analogues and random picks from the rest.

target: human ether-à-go-go-related gene (hERG) potassium channel (human, UniProt Q12809); test: primary screen, population patch clamp on CHO cells stably expressing hERG; higher = less effect of the substance
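Note: peak tail current of the secondary pulse compared with the same well before compound.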

Sequence of human ether-à-go-go-related gene (hERG) potassium channel (Q12809 whole entry, looked up): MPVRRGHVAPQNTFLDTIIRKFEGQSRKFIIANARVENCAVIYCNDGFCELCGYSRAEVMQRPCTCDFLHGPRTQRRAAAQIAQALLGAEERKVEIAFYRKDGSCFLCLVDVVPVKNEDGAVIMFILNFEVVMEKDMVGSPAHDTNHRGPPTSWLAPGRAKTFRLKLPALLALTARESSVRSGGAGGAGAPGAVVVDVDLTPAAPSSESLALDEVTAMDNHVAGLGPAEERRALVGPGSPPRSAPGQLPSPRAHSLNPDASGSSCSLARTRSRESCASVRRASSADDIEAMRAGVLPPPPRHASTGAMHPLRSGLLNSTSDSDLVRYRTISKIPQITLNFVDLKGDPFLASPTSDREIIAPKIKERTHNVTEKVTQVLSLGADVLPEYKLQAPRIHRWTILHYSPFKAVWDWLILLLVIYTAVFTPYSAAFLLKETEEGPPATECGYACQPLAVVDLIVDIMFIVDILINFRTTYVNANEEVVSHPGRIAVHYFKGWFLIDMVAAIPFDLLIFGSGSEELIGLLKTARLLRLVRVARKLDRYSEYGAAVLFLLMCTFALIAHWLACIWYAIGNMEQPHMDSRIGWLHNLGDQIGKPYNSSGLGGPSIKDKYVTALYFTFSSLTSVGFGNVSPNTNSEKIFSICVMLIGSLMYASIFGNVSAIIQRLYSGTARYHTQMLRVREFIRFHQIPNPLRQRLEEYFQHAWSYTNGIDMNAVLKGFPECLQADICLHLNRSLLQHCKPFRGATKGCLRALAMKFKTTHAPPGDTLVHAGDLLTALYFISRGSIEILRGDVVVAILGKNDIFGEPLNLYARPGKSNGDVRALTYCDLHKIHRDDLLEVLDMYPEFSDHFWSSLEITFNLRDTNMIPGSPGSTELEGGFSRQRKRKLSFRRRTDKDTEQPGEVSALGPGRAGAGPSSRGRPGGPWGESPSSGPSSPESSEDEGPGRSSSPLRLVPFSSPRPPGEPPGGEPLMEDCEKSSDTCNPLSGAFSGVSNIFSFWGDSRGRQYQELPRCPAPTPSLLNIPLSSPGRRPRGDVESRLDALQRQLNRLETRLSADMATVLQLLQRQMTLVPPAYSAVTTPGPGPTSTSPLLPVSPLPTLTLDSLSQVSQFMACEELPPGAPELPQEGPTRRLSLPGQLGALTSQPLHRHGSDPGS

| SMILES | hERG current change (%, negative = inhibition) at 10uM [%] |
| --- | --- |
| CCOC(=O)C1CCCN(C(=O)c2cc(CN3C(=O)c4ccccc4C3=O)ccc2OC)C1 (stereo not drawn) | -9.55 |
| C/C(=C1/SC(N2CCCC2)=NC1=O)c1ccc(Br)cc1 | -76.7 |
| Cc1cc(C)c(NC(=O)c2cn3c4c(c(N5CCN(C)CC5)c(F)cc4c2=O)OCC3C)c(C)c1 (stereo not drawn) | -51.7 |
| CC(C)CCNC(=O)c1cc(-c2ccco2)nc2ccccc12 | 6.45 |
| COc1ccc(Cc2c(O)nc(SCC(=O)NC34CC5CC(CC(C5)C3)C4)[nH]c2=O)cc1 | 4.4 |
| Cc1nc([N+](=O)[O-])c(SCC(N)=O)n1Cc1ccccc1 | 27.8 |
| Cc1ccc(-n2cc(CNCCc3cscn3)c(-c3ccc(F)cc3)n2)cc1 | -59 |
| CC(C)CN=CC1=C(O)c2ccccc2C1=O | -71.4 |
| O=C(NC1CC1)C1CCN(C2CCN(C(=O)Cc3ccc(F)cc3)CC2)CC1 | -2.99 |
| COc1ccc(OCC(=O)Nc2cccc(S(=O)(=O)N(C)c3ccccc3)c2)c([N+](=O)[O-])c1 | -6.21 |
| CCN(CC)CCCN(C(=O)c1ccc(Br)cc1)c1nc(-c2ccc(OC)cc2)cs1.Cl | -73.2 |
| CC(C)CNC(=O)C1CCN(Cc2ccc(OCc3ccccc3)cc2)CC1.O=C(O)C(=O)O | -77.1 |
| O=C(c1ccc(O)cc1)c1ccc(C(=O)O)c(C(=O)O)c1 | 23.2 |
| CC(C)(C)c1ccc(COC(=O)CNC(=O)CNC(=O)Cc2ccccc2)cc1 | -6.93 |
| Oc1ccccc1N1CCN(c2nc(-c3cccs3)nc3ccccc23)CC1 | 5.52 |
| CCCn1c(C)cs/c1=N\C(=S)Nc1ccccc1 | 12.8 |
| COc1ccc(C(=O)N/C(=C\c2ccco2)C(=O)NCc2cccnc2)cc1 | -66.7 |
| O=C(c1ccccc1)N1CCN(c2ccc(Cl)cc2)CC1 | -25.1 |
| COc1ncccc1C(=O)N1CCCC(N2CCN(c3ccc(F)cc3)CC2)C1 (stereo not drawn) | -26.7 |
| CC(CCc1ccccc1)OS(N)(=O)=O (stereo not drawn) | 8.74 |
| Cc1cc2occ(CC(=O)N(CC(C)C)c3c(N)n(Cc4ccccc4)c(=O)[nH]c3=O)c2cc1C | -18.4 |
| O=S(=O)(Nc1nc2cc3c(cc2nc1Cl)OCCO3)c1ccccc1 | -15.5 |
| CCOc1cc(C(=O)Nc2ccc3c4c(cccc24)C(=O)N3CC)cc(OCC)c1OCC | -5.15 |
| COC(=O)C1=C(c2ccc(OC)c(OC)c2)C[C@@H]2CC[C@H]1N2C(=O)NCCOc1ccccc1Cl | -12.7 |

| SMILES | hERG current change (%, negative = inhibition) at 10uM [%] |
| --- | --- |
| Cc1ccc2cc(CN(CCN(C)C)C(=S)Nc3ccccc3)c(=O)[nH]c2c1C | -49.9 |
| COc1ccc(-n2c(COc3ccccc3)nnc2SCc2ccc(C#N)cc2)cc1 | -39.4 |
| CC(NCc1ccc(OCc2ccc(Cl)cc2)cc1)C(O)c1ccccc1.Cl (stereo not drawn) | -62.5 |
| CCCCn1nc(NC(=O)CC)c2cc3cc(OC)ccc3nc21 | -11.2 |
| Cc1oc(-c2cccc3ccccc23)nc1CN1CCC[C@H]1CO | -12.2 |
| c1ccc(CN2CCC(Nc3nc(-c4cccs4)nc4ccccc34)CC2)cc1 | -59.9 |
| CCCCNC(=O)C1CCCN1C(=O)Nc1cccc(OC)c1 (stereo not drawn) | 14 |
| CSc1ccccc1C(=O)NC1CCCN(Cc2ccccc2F)C1 (stereo not drawn) | -11.5 |
| Cc1cccc(N=C2C(=O)Nc3c(Cl)cccc32)c1 | 18.5 |
| Cc1ccc(C(=O)Nc2ccc(S(=O)(=O)Nc3ncccn3)cc2)cc1[N+](=O)[O-] | 13.4 |
| COCc1cc(CN2CCN(CCCc3ccccc3)C(CCO)C2)ccc1OC (stereo not drawn) | -66.1 |
| O=c1sc2ccccc2c(N2CCCC2)c1[N+](=O)[O-] | 6.33 |
| CCCNC(=O)N1CCC(Cc2ccccc2)CC1 | 16.6 |
| N=c1c(C(=O)NCCN2CCOCC2)cc2c(=O)n3ccccc3nc2n1CCCN1CCOCC1 | -4.43 |
| N#Cc1ccc(-c2ccc(OCC(O)CN3CCOCC3)cc2)cc1 (stereo not drawn) | -18.4 |
| O=C(NCCc1nc2ccccc2[nH]1)/C(=C/c1ccc(F)cc1)NC(=O)c1ccco1 | -62.8 |
| COc1ccc(/C=C(/NC(=O)c2ccc([N+](=O)[O-])cc2)C(=O)NC(C)(C)C)cc1 | -40.8 |
| Cc1[nH]n(-c2ccccc2)c(=O)c1/C=N/NC(=O)c1cccc(F)c1 | 20.1 |
| Cc1cc(NC(=O)C2CCCN(S(=O)(=O)c3c(C)noc3C)C2)n[nH]1 (stereo not drawn) | -16.1 |
| CN1CCN(c2ccc(NC(=O)c3ccc(C(F)(F)F)cc3)cn2)CC1 | -73.2 |
| Cc1cc(NC(=O)CSc2nc(=O)n(CCN(C)C)c3c2CCCC3)no1 | -6.91 |
| CN(Cc1ccccc1)C(=O)c1ccccc1NC(=O)c1ccco1 | 20 |
| CCc1noc(C)c1C(=O)NC1CCCc2c1cnn2-c1ccc(C(C)(C)C)cc1 (stereo not drawn) | 10.2 |
| COc1ccc(-c2oc(NC(=O)c3ccc(C)cc3)c(C#N)c2-c2ccc(OC)cc2)cc1 | -11.6 |

| SMILES | hERG current change (%, negative = inhibition) at 10uM [%] |
| --- | --- |
| CSc1nc(N)nc(SCCS(=O)(=O)c2ccc(Cl)cc2)c1C#N | -3.5 |
| COc1cc(C(=O)OCCCN2CCCN(CCCOC(=O)c3cc(OC)c(OC)c(OC)c3)CC2)cc(OC)c1OC.Cl | -67.8 |
| Cc1nc2scc(-c3ccccc3)c2c(=O)n1N | -1.43 |
| O=C(NCCN1C(=O)S/C(=C\c2ccc(OC(F)F)cc2)C1=O)[C@@H]1CCCN1C(=O)c1cccs1 | -63.5 |
| O=C(OCC(=O)N1CCN(C(=O)c2ccco2)CC1)c1cccc(F)c1 | -16.8 |
| Cc1cc(OCC(=O)NCc2ccncc2)c2c(C)cc(=O)oc2c1 | -30.1 |
| Cn1c(SCC(=O)OCc2ccccc2)nnc1-c1ccco1 | 0.0583 |
| COCc1ccc(CN2CCCCC2C(=O)Nc2ccc(Oc3ccccc3)nc2)o1 (stereo not drawn) | -0.373 |
| Cn1c2ccccc2c2c(C(=O)NCc3ccco3)cn(C3CCCCC3)c(=O)c21 | -33.4 |
| Cc1cc(C)n2cc(CSc3ccccn3)nc2n1 | 13.6 |
| C=CCn1c(SCn2nnc3ccccc3c2=O)nnc1-c1ccc(Cl)cc1 | -61.2 |
| Cc1cc(C)nc(SCc2ccc([N+](=O)[O-])cc2)n1 | -17 |
| Cc1cc(OCC(=O)NCc2ccncc2)c2c(C)c(C)c(=O)oc2c1 | -40.6 |
| Cc1cc(Nc2ccc(F)cc2C)n2ncnc2n1 | -4.78 |
| CCOc1ccc2nc(SCC(=O)NCc3ccccc3)[nH]c2c1 | 2.63 |
| CCCCCCSc1ccc([C@@H]2[C@H]3C(=O)N(C)C(=O)[C@H]3[C@]3(C(=O)OC)CCCCN23)cc1.O=C(O)C(F)(F)F | -10.9 |
| Cc1cc(OCC(=O)N[C@H](C(=O)O)c2ccccc2)c2c3c(c(=O)oc2c1)CCC3 | 12.1 |
| CC1CCN(CC(C)CNC(=O)c2cc(-c3ccccn3)nc3ccccc23)CC1 (stereo not drawn) | -62.5 |
| CCCCCCN=C(C)c1c(O)n(CCCC)c(=O)[nH]c1=O | -8.21 |
| CCCN1CCN(CCCNC(=O)c2ccc3c(Cl)c4c(nc3c2)CCCC4)CC1 | -61.1 |
| CCCCOCCCNC(=O)Cc1cccs1 | 1.1 |
| CC1(OC(=O)CCc2ccccc2)C(=O)C=C2C=C(c3ccc(C#N)cc3)N(C3CCCC3)C=C2C1=O (stereo not drawn) | -49.7 |
| CCc1c(C(=O)Nc2cc(C)cc(C)c2)[nH]c(C)c1C(C)=O | 12.7 |
| COCC(C)N1CCC(Oc2cccc(C(=O)NCCc3ccccc3)c2)CC1 (stereo not drawn) | -66.3 |

| SMILES | hERG current change (%, negative = inhibition) at 10uM [%] |
| --- | --- |
| O=C(Oc1ccc(N2C(=O)C3C4CCC(C4)C3C2=O)cc1)c1ccco1 (stereo not drawn) | 13.2 |
| O=C(CSc1nc2ccccc2[nH]1)Nc1ccc(N2CCOCC2)cc1 | 8.65 |
| CCN(CC)CCNc1ncnc2c1[nH]c1ccc(OC)cc12 | -63.4 |
| Cc1cc(NC(=O)CSc2ccc(-c3ccc(Br)cc3)nn2)no1 | 11.1 |
| O=C(CCc1ccccc1)N1CCN(c2ccccn2)CC1 | -9.9 |
| CCOCCCNC(=O)c1cc(-c2ccc(Br)s2)nc2ccccc12 | 15 |
| CCCC(c1nnnn1Cc1ccc(OC)cc1)N1CCN(c2ccccc2OC)CC1 (stereo not drawn) | -8.59 |
| COc1nnc(-c2ccc(C)c(S(=O)(=O)NC(C)(C)CO)c2)c2ccccc12 | -15.9 |
| Br.CC1(C(=O)CSc2nc3ccccc3s2)CCC(=O)O1 (stereo not drawn) | -2.67 |
| COc1cc(C=O)ccc1OCCOCCOc1ccc(Cl)cc1 | -37.6 |
| O=C1CSC(c2ccccc2[N+](=O)[O-])N1CCc1ccccc1 (stereo not drawn) | -41 |
| CCCCCC(=O)N1CC2(CC(c3cccc(NC(=O)c4ccccc4)c3)=NO2)C[C@@H]1C(N)=O (stereo partly drawn) | -54.6 |
| Cc1c(NC(=S)NC(=O)c2ccccc2Cl)c(=O)n(-c2ccccc2)n1C | 33.4 |
| Cc1cc(C)nc(SCc2cn3c(C)cccc3n2)n1 | 6.36 |
| O=c1c2ccccc2[nH]c(=S)n1CCCn1ccnc1 | -0.744 |
| O=C1CCCN1CCCNC(=S)Nc1ccc(Br)cc1Cl | -2.97 |
| CCCCOc1ccc(N2CC(C(=O)NCc3ccco3)CC2=O)cc1 (stereo not drawn) | -14.5 |
| COc1ccc(/C=N/NC(=O)c2cccc(Br)c2)cc1CN1CCOCC1 | -82.4 |
| CC1CCCN(CC(=O)Nc2ccc(S(=O)(=O)N3CCCC3)cc2)C1 (stereo not drawn) | 1.82 |
| CCCn1c2ccc(F)cc2c2nnc(SCCN3CCCCC3)nc21 | -64.2 |
| CCN1CCN(Cc2ccccc2NC(=O)Nc2ccc(C)cc2)CC1 | -0.992 |
| COCCn1c(C)cc(C(=O)CN2C(=O)NC3(CCCCCCC3)C2=O)c1C | -59 |
| CCN1CCN(CCNC(=O)c2cc(Cl)c(NC(=O)C3=C(C)OCCS3)cc2OC)CC1 | -73.4 |
| COc1ccc(/C=N/NC(=O)CN2CCCC2)cc1 | -14.8 |
